An excerpt weighted towards active compounds, which were near 2.7% of everything screened.
Nrf2 ARE act: Nrf2 pathway activation | AREc32 ARE-luciferase reporter (MCF7-derived line), luminescence, 24 h | Potency, µM (doses to about 46.1 µM), for inactives: top-dose activation, most hits filed as activators | 410,000 tested, 0.31% active; also: potency is read from the fitted curve at half-maximal effect; % of control where 0% means no effect; nearly all actives have a fitted effect of over 65% in size
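For detection, Steady-Glo was added and plates sat 30 min at RT; before that, AREc32_Fluc cells grown overnight in OPTI-MEM/5% FBS had been treated with 23 nL compound for 24 hr at 37 deg C.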
LDHA inh: inhibitors of human lactate dehydrogenase A; 480,000 tested, 0.15% active; activity change, % (values are at about 110 or 230 µM); AID 1347041; purified LDHA, NADH/diaphorase-resazurin fluorescence; hits give low values; P00338; in the data active = activity change below about -30%; inconclusive = mostly about -25% to -30%;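 also: plate controls were DMSO wells for no effect and wells without enzyme for full effect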
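Human LDH5 (2 nM) was incubated with 0.06 mM NADH and 0.2 mM pyruvate for 5 min at room temperature in Tris pH 7.4. Remaining NADH was coupled through diaphorase/resazurin, and resorufin fluorescence was read at 0 and 20 min.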
IDH1 R132H inh: blocks human mutant IDH1 R132H enzyme. 390,000 tested, 0.093% active. AID 602179. IDH1-R132H enzyme, NADPH consumption, diaphorase/resazurin fluorescence. O75874. Potency, µM (highest dose often 76.6 µM), inactives show at the top dose activity change, negative = inhibition, most hits filed as inhibitors; also: potency is read from the fitted curve at half-maximal effect; % is scaled to controls: 0 for no effect and ±100 for the full control effect; nearly all actives have a fitted effect of over 65% in size
Target sequence (O75874 whole entry R132H, stated change not applied): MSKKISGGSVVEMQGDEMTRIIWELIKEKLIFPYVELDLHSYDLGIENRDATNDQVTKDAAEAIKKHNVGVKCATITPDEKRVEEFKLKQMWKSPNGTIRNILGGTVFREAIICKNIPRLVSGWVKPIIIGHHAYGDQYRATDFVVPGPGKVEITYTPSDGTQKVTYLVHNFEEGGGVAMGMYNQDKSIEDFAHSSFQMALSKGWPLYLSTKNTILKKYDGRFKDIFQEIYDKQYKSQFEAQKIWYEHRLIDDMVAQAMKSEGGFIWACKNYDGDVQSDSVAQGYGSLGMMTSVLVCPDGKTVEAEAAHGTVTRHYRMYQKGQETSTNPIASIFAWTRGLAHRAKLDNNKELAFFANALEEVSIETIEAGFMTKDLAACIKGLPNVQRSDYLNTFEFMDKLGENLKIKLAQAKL
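IDH1-R132H (0.5 ug/mL) preincubated 30 min with compound, then NADPH (0.016 mM) and alpha-KG (2 mM) added; 80 min at RT, pH 7.5. Remaining NADPH coupled via diaphorase/resazurin to fluorescence (540/590 nm); concentration-response curves normalized to no-enzyme control.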
Nrf2 inh: inhibitors of Nrf2 signaling; Potency, µM (titrated, usually from 46 µM), without a hit: at the top dose activity change, negative = inhibition, usual class: inhibitors; 360,000 tested, 2.1% active; AID 504444; A549 ARE-Fluc reporter, luciferase luminescence, 18-24 h; also: potency is read from the fitted curve at half-maximal effect; % is scaled to controls: 0 for no effect and ±100 for the full control effect; nearly all actives have a fitted effect of over 60% in size
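A549 ARE_Fluc cells (5000/well, 5% FBS OPTI-MEM) pre-incubated 2 h, then treated with compounds 18-24 h at 37C/5% CO2 in concentration-response. CellTiter-Fluor viability read first; BugLite luciferase luminescence after 15 min at room temperature gives Nrf2 activity.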
12-LOX inh: inhibitors of human 12S-lipoxygenase ALOX12 | Potency, µM (top dose mostly 108 µM), without a hit: at the highest dose activity change, negative = inhibition, hits mostly inhibitors | 580,000 tested, 1.1% active | P18054 | purified 12hLO, xylenol orange hydroperoxide absorbance; also: potency is read from the fitted curve at half-maximal effect; % is scaled to controls: 0 for no effect and ±100 for the full control effect
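Purified human 12hLO at 150 nM in 25 mM Hepes, 0.01% Triton X-100, pH 7.0, preincubated 15 min at room temperature with compound. Reaction started with 40 uM arachidonic acid, 30 min at room temperature. Hydroperoxide measured by Fe-xylenol orange, 573/405 nm absorbance ratio.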
A549 tox: kills or reduces viability of A549 cells in Nrf2 counter-screen. A549 ARE-Fluc cells, CellTiter-Fluor viability, 18-24 h. Potency, µM (titrated, usually from 46 µM), inactives show at the highest dose activity change, negative = cytotoxicity, usual class: inhibitors. 390,000 tested, 0.16% active. AID 504648; also: potency is read from the fitted curve at half-maximal effect; % is scaled to controls: 0 for no effect and ±100 for the full control effect
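A549 ARE-Fluc cells in 5% FBS OPTI-MEM, 5000 cells/well, rested 2 h then exposed to compounds in concentration-response for 18-24 h at 37 °C. Viability by CellTiter-Fluor fluorescence (Ex 405/Em 525) after 30 min; luciferase luminescence (BugLite, 15 min, RT) read afterwards.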
* hit, by the source's call; ? = inconclusive; . = no result shown; ! = not active in a repeat; [ ] = dose if it differs, or a comment. Unless noted, calls follow the shape of the dose curve; as a rule, active = well fitted curve in the direction sought with a large enough effect; inconclusive = small, poorly fitted or top-dose-only effect, or another doubt; inactive = no such curve, though single readings can be large; an effect the other way counts as inactive or inconclusive.

SMILES | Nrf2 ARE act | LDHA inh | IDH1 R132H inh | Nrf2 inh | 12-LOX inh | A549 tox
CCCn1nc(-c2nn3c(-c4cc(F)ccc4F)nnc3s2)cc1C | . | -3 | . | . | -21% | .
NC(=O)N/N=C/c1sc(N2CCCCC2)nc1-c1cccs1 | 23% | 4 | 2% | 1% | -9% | -7%
Cc1cc(C)n(CC2(Cn3cc(C4CCCNC4)nn3)CC2)n1 (stereo not given) | . | . | . | . | 14µM* | .
O=C(COc1ccc(-n2cnnn2)cc1)N1CCN(S(=O)(=O)c2ccc3c(c2)CCC3)CC1 | . | 1 | . | . | ? | .
CCn1nccc1C(=O)NCCC1CCN(C(=O)Nc2cc(F)cc(F)c2)CC1 | . | . | . | . | 19% | .
CC(=O)Oc1ccc2c(c1)OC(c1ccccc1)CC21CC(C)(C)NC(=S)N1 (stereo not given) | 0% | -2 | 12% | -23% | ? | 1%
Cc1nn(C)c(C)c1NC(=O)CCl | ? | -5 | 16% | -2% | 14µM* | -15%
COC(=O)c1ccc(OCc2ccc(C#N)cc2)c(OC)c1 | . | -12 | . | . | -42% | .
Clc1cccc(-c2nc3c4ccccc4ccn3c2Cc2ccsc2)c1 | ? | -1 | . | . | -1% | .
COc1cccc(CNC(=O)C2CCN(S(=O)(=O)c3ccc4c(c3)NC(=O)C(C)S4)CC2)c1 (stereo not given) | 0% | 0 | -5% | 18µM* | -20% | -5%
CC(C)n1c(-c2ccco2)csc1=Nc1cccnc1 | 4% | -3 | 3% | 13µM* | ? | -10%
Cc1c(C(=O)N(C)Cc2nc3ccsc3c(=O)[nH]2)cnn1-c1ccc(F)cc1F | . | 2 | . | . | 4% | .
Cc1cnc2c(S(=O)(=O)NCCCOCC3CC3)cccc2c1 | . | -6 | . | . | 4% | .
NS(=O)(=O)c1ccc(N/N=C/c2cn(-c3ccccc3)nc2-c2cccs2)cc1 | 0% | 1 | 2% | 0% | ? | -5%
CCc1ccccc1Nc1nc2ccccc2[nH]1 | 0% | -2 | 0% | 15µM* | 185% | -1%
COc1ccc(-c2cn3cc(C)ccc3n2)cc1OC | -1% | -2 | 15% | ? | -17% | 2%
CC(=O)NC(CCc1ccc(Cl)c(Cl)c1)c1cccc(O)c(=O)c1 (stereo not given) | -1% | 11 | 7% | . | 40µM* | .
COc1cc2c(cc1OC)C(C)N(C(=O)c1cc3c(C)cc(C)cc3[nH]1)CC2 (stereo not given) | 0% | 2 | -5% | 15µM* | -26% | -7%
Cc1ccc(C(=O)NC(=S)Nc2cccc(NC(=O)c3ccccc3Cl)c2)cc1[N+](=O)[O-] | 3% | -11 | 6% | -24% | ? | 8%
O=C(COc1ccc2c(-c3ccccc3)cc(=O)oc2c1)Nc1ccc(CCO)cc1 | 3% | -11 | 5% | 10µM* | 2% | -9%
Cc1ccc2nc(N3C(=O)C(O)=C(C(=O)c4ccc(C)o4)C3c3cccc(O)c3)sc2c1 (stereo not given) | 3% | 2 | -2% | 2% | 13µM*! | ?
O=C(Nc1nc(-c2ccc(Cl)cc2)cs1)c1cccnc1 | 0% | -2 | 3% | ? | ? | -1%
O=C(COc1ccc2ccccc2c1)NCc1ccccc1CN1CCCC1 | . | -2 | . | . | ? | .
COc1cccc2c(=O)cc(C)n(CC(=O)Nc3ccc(C)c(C)c3)c12 | 2% | 0 | 3% | ? | -18% | -9%
N#CC1(C#N)CC1(C#N)C(N)=O (stereo not given) | . | 2 | . | . | ? | .
SMILES | Nrf2 ARE act | LDHA inh | IDH1 R132H inh | Nrf2 inh | 12-LOX inh | A549 tox
Cc1nc(=S)c2ccccc2[nH]1 | 2% | 0 | 2% | -4% | ? | -2%
CS(=O)(=O)N1CCN(c2ccccc2NC(=S)NC(=O)c2cccs2)CC1 | 3% | -2 | 3% | -5% | 35µM* | 4%
NC(=O)C1CCN(C(=O)C2CCN(S(=O)(=O)Cc3ccc(F)cc3)CC2)CC1 | . | -1 | . | . | 16% | .
COc1cc(OC)cc(C(=O)N2CCC3(CC2)NC(=O)N(c2cccc(Cl)c2)N3)c1 | . | . | . | . | 1.3µM* | .
Cc1cn2nc(C(=O)NCc3cccc(Cl)c3)cc2c(N(C)Cc2ccccc2)n1 | . | . | . | . | 44% | .
CN(CC(=O)Nc1ccccc1Br)C(=O)CCc1ncc(-c2ccc(F)cc2)o1 | . | -13 | . | . | -3% | .
CCOc1ccc(Oc2nc(Nc3ccc(C)cc3)nc(N(C)C)n2)nn1 | 0% | -4 | -1% | 21µM* | -16% | -12%
COc1cc(/C=N/NC(=O)c2cccc3ccccc23)cc(OC)c1OC | 0% | -2 | -6% | 13% | 0% | -4%
CC(C)(C)c1ccc2c(c1)OC(C(=O)N/N=C\c1ccc[nH]1)CO2 (stereo not given) | 4% | -2 | -10% | 5.8µM* | 42% | 8.2µM*
CCC12CC3CC(CC(N)(C3)C1)C2 | . | 7 | . | . | 26% | .
O=C(Nc1nc(-c2cccc([N+](=O)[O-])c2)cs1)C(c1ccccc1)c1ccccc1 | 1% | -1 | -3% | 15µM* | -5% | ?
COc1cc(NC(=O)c2cc3c(s2)-c2ccccc2OC3)cc(OC)c1OC | -5% | 5 | 3% | 21µM* | -6% | -11%
COc1cccc(N2CCN(c3c4c(nc5ncnn35)CCC4)CC2)c1 | -1% | -1 | 5% | 13µM* | -23% | -8%
COc1ccccc1Nc1ccc(NC(=O)c2cccc([N+](=O)[O-])c2C)cc1 | 8% | -4 | 3% | 10µM* | -7% | -22%
C=CCNC(=O)NC(=O)CN(C)Cc1ccc(C(=O)NCC(F)(F)F)cc1 | . | 1 | . | . | 3% | .
COCCCNC(=S)N1CCCN(c2nc3cc(C)c(C)cc3cc2C#N)CC1 | 2% | -3 | 0% | ? | 0% | -15%
Cc1cc(F)ccc1NC(=O)C1CCN(c2nc3ccccc3o2)CC1 | . | 0 | . | . | ? | .
Cc1ccc(-c2cc(-c3ccc(F)cc3)nc(N)c2C#N)o1 | 6% | 5 | 3% | -14% | 6.3µM* | -1%
C/C(=N\NC(=O)c1ccccc1Cl)c1ccccn1 | 2% | -2 | 11% | ? | -8% | ?
N#Cc1cc(C(=O)c2cc(F)ccc2O)cn(-c2ccccc2C(=O)O)c1=O | . | 2 | . | . | ? | .
O=C(NC(=S)Nc1ccc(S(=O)(=O)NC2CCCCC2)cc1)c1cccs1 | 3% | -4 | -7% | -4% | 16µM* | -8%
CCCC(=O)N1CCCN(CC(=O)Nc2cccc(F)c2)CC1 | . | -3 | . | . | -13% | .
CCCCc1cc(=O)oc2cc(OCC(=O)Nc3ccccn3)ccc12 | 13µM* | -6 | 0% | -9% | 18% | -6%
O=C1N/C(=N/N=C/c2ccco2)SC1Cc1ccccc1 (stereo not given) | ? | -4 | 7% | 0% | 0% | 0%
